# Test results as given in PubChem BioAssay (NCATS).
# Inconclusive results are not listed. A call without a number means that no potency is given here. The source made the active and inactive calls. Unless noted, the call rests on the fitted dose curve; in most records, active means well fitted curve in the direction sought with a large enough effect; inconclusive means small, poorly fitted or top-dose-only effect, or another doubt; inactive means no such curve, though single readings can be large; an effect the other way counts as inactive or inconclusive.
# What was measured:
# [1] = NS1 protein of Zika virus - qHTS assay to identify small molecule inhibitors in human HEK 293 cells (AID 1347053); further: series mostly up to about 46 µM; nearly all actives have a fitted effect of over 55% in size
# Summary of the method: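 Inhibition of NS1 expression was scored in HEK 293 cells given compound 1 h ahead of MR766 virus (MOI = 0.5). Following 24 h at 37 C, two anti-NS1 antibodies generated a TR-FRET signal, scaled between uninfected and infected controls.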
# [2] = qHTS for Inhibitors of the Functional Ribonucleoprotein Complex (vRNP) of Lassa (LASV) Arenavirus: LASV Primary Screen - GLuc reporter signal (AID 1347082; calls by dose curve; tested in HEK293 reporter line; further: series mostly up to about 57 µM; nearly all actives have a fitted effect of over 60% in size)
# [3] = qHTS for Inhibitors of the Functional Ribonucleoprotein Complex (vRNP) of Lassa (LASV) Arenavirus: Viability assay - alamar blue signal for LASV Primary Screen (AID 1347083; calls by dose curve; tested in HEK293 reporter line; further: series mostly up to about 57 µM; nearly all actives have a fitted effect of over 80% in size)
# [4] = qHTS for Inhibitors of the Functional Ribonucleoprotein Complex (vRNP) of Lymphocytic Choriomeningitis Arenaviruses (LCMV): Viability assay - alamar blue signal for LCMV Primary Screen (AID 1347085; calls by dose curve; tested in HEK293 reporter line; further: series mostly up to about 57 µM; nearly all actives have a fitted effect of over 80% in size)
# [5] = target: Nucleoprotein (Lymphocytic choriomeningitis virus (strain Armstrong)) (UniProt P09992); test: qHTS for Inhibitors of the Functional Ribonucleoprotein Complex (vRNP) of Lymphocytic Choriomeningitis Arenaviruses (LCMV): LCMV Primary Screen - GLuc reporter signal (AID 1347086; calls by dose curve; further: series mostly up to about 57 µM; nearly all actives have a fitted effect of over 70% in size)
# Chain of Nucleoprotein (Lymphocytic choriomeningitis virus (strain Armstrong)) (P09992 whole entry, looked up): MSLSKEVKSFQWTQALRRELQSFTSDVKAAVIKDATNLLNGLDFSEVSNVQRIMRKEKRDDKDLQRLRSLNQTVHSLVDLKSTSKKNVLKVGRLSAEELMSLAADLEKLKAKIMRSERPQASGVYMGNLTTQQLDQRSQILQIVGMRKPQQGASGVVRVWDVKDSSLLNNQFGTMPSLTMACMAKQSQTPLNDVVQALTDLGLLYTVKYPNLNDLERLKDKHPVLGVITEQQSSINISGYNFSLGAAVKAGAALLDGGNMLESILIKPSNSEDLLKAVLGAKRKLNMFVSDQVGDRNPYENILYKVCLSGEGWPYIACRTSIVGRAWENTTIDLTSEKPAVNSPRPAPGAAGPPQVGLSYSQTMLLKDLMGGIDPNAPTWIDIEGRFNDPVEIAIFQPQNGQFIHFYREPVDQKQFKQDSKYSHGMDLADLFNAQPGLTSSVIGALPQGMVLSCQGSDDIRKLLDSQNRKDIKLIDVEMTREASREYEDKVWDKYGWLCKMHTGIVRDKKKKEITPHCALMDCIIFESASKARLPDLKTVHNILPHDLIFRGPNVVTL
# [6] = qHTS of pediatric cancer cell lines to identify multiple opportunities for drug repurposing: Primary screen for TC32 cells (AID 1347089); further: nearly all actives have a fitted effect of over 60% in size; further: potency means the concentration at half of the fitted maximal effect
# Summary of the method: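 A viability screen of TC32 cells was run over 48 h, with primary MIPE doses spanning 0.78 nM–46 µM and NPC doses 0.59 nM–46 µM. ATP luminescence (CellTiter-Glo) served as the read-out.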
# [7] = qHTS of pediatric cancer cell lines to identify multiple opportunities for drug repurposing: Primary screen for DAOY cells (AID 1347090); further: nearly all actives have a fitted effect of over 55% in size; further: potency means the concentration at half of the fitted maximal effect
# Summary of the method: (§1)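 Viability measured as metabolically active cells via CellTiter-Glo luminescence following 48 hours of compound exposure, 11-point dilutions in confirmatory testing. 500-1,000 cells/well plated 5 hours before dosing; controls were DMSO and 2.3 µM bortezomib.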
# [8] = qHTS of pediatric cancer cell lines to identify multiple opportunities for drug repurposing: Primary screen for SJ-GBM2 cells (AID 1347091); further: potency means the concentration at half of the fitted maximal effect
# Summary of the method: as §1
# [9] = qHTS of pediatric cancer cell lines to identify multiple opportunities for drug repurposing: Primary screen for A673 cells (AID 1347092); further: nearly all actives have a fitted effect of over 45% in size; further: potency means the concentration at half of the fitted maximal effect
# Summary of the method: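 Titration-based qHTS on A673 cells: MIPE compounds spanned 11 points (0.78 nM to 46 µM final), NPC compounds 8 points (0.59 nM to 46 µM final). Viability after 48 h was measured by ATP luminescence.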
# [10] = qHTS of pediatric cancer cell lines to identify multiple opportunities for drug repurposing: Primary screen for SK-N-MC cells (AID 1347093); further: potency means the concentration at half of the fitted maximal effect
# Summary of the method: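 Metabolically active cells were quantified by ATP-dependent luminescence (CellTiter-Glo, 15 min at room temperature) following 48 h treatment. Cells had been plated at 500-1,000 per well and settled for 5 h beforehand.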
# [11] = qHTS of pediatric cancer cell lines to identify multiple opportunities for drug repurposing: Primary screen for BT-37 cells (AID 1347094); further: potency means the concentration at half of the fitted maximal effect
# Summary of the method: (§2)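 Plated cells (500-1,000 per well, growth media) were allowed to settle for 5 hours, treated with compound dilutions for 48 hours, then lysed with CellTiter-Glo for 15 min at room temperature before luminescence reading.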
# [12] = qHTS of pediatric cancer cell lines to identify multiple opportunities for drug repurposing: Primary screen for NB-EBc1 cells (AID 1347095); further: potency means the concentration at half of the fitted maximal effect
# Summary of the method: as §2
# [13] = qHTS of pediatric cancer cell lines to identify multiple opportunities for drug repurposing: Primary screen for U-2 OS cells (AID 1347096); further: nearly all actives have a fitted effect of over 50% in size
# Summary of the method: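 Viability after 48 h compound treatment at 37C, 500-1,000 cells/well, read as ATP luminescence with CellTiter-Glo. Primary screens used 11-point (MIPE, 0.78 nM-46 µM) or 8-point (NPC, 0.59 nM-46 µM) final concentrations; follow-up screens used 11-point dilutions.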
# [14] = qHTS of pediatric cancer cell lines to identify multiple opportunities for drug repurposing: Primary screen for Saos-2 cells (AID 1347097); further: nearly all actives have a fitted effect of over 40% in size; further: potency means the concentration at half of the fitted maximal effect
# Summary of the method: as §2
# [15] = qHTS of pediatric cancer cell lines to identify multiple opportunities for drug repurposing: Primary screen for SK-N-SH cells (AID 1347098); further: nearly all actives have a fitted effect of over 65% in size; further: potency means the concentration at half of the fitted maximal effect
# Summary of the method: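 Cells (500-1,000/well) rested 5 h, then received compounds for 48 h; metabolically active cells were measured by CellTiter-Glo luminescence. Final concentrations spanned up to 46 µM (MIPE, 11-point) or 0.59 nM-46 µM (NPC, 8-point) in primary screens, 11-point in follow-ups.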
# [16] = qHTS of pediatric cancer cell lines to identify multiple opportunities for drug repurposing: Primary screen for NB1643 cells (AID 1347099); further: nearly all actives have a fitted effect of over 50% in size; further: potency means the concentration at half of the fitted maximal effect
# Summary of the method: as §2
# [17] = target: T1, Tyrosine-protein phosphatase non-receptor type substrate 1 (Homo sapiens) + Leukocyte surface antigen CD47 (Homo sapiens) (UniProt P78324+Q08722); test: CD47-SIRPalpha protein protein interaction - LANCE assay qHTS validation (AID 1347057; active means well fitted curve in the direction sought with a large enough effect in the signal ratio, with a control signal flat, not every such curve was filed as active; the % refers to the signal ratio; further: series mostly up to about 38 µM)
# T1 sequence (P78324 whole entry, looked up): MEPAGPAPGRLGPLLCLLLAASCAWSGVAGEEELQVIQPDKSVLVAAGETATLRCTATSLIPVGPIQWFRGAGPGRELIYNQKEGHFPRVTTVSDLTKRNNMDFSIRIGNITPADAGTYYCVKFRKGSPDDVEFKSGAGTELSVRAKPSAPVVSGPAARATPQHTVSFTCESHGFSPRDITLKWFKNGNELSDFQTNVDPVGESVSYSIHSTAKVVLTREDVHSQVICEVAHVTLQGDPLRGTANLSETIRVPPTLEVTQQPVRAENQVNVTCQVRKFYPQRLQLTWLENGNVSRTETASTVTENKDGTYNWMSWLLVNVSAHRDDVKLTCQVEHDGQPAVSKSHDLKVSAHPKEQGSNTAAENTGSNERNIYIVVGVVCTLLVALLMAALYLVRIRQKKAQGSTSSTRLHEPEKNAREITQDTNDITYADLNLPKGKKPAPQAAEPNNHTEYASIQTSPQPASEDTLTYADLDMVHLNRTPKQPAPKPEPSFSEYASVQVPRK
# T1 sequence (Q08722 whole entry, looked up): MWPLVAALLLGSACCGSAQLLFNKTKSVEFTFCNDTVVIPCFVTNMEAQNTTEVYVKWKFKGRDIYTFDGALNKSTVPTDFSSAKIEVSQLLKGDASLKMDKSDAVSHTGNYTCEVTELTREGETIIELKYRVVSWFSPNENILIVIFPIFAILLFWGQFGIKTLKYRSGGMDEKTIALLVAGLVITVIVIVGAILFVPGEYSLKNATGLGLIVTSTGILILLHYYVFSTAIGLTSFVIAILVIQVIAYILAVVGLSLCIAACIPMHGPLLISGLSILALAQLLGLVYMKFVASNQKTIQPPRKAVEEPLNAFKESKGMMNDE
# Summary of the method: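 First, His-tagged CD47 and Eu-labelled anti-His antibody met the compound for 30 min; next, site-specifically biotinylated SIRPalpha was added for 30 min; finally streptavidin-APC was added before reading the TR-FRET ratio.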
# [18] = target: T1, Tyrosine-protein phosphatase non-receptor type substrate 1 (Homo sapiens) + Leukocyte surface antigen CD47 (Homo sapiens); test: CD47-SIRPalpha protein protein interaction - HTRF assay qHTS validation (AID 1347058; active means well fitted curve in the direction sought with a large enough effect in the signal ratio, not every such curve was filed as active; the % refers to the signal ratio;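 further: recombinant soluble extracellular CD47 with His tag and biotinylated SIRPalpha domains; series mostly up to about 38 µM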)
# Summary of the method: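 TR-FRET read (Ch1/Ch2 ratio) of soluble extracellular CD47 and Avi-biotinylated SIRPalpha domains in PBS pH 7.4 with 0.05% IGEPAL; 7-point compound titration. Sequential 30 min room-temperature steps; non-biotinylated SIRPalpha as control inhibitor.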
# [19] = target: T1, Tyrosine-protein phosphatase non-receptor type substrate 1 (Homo sapiens) + Leukocyte surface antigen CD47 (Homo sapiens); test: CD47-SIRPalpha protein protein interaction - Alpha assay qHTS validation (AID 1347059);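 further: bead proximity luminescence from CD47 binding SIRPalpha after compound preincubation with SIRPalpha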
# Summary of the method: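 Biotinylated Avi-tagged SIRPalpha (25 nM) preincubated 30 min with compound, then His-tagged CD47 (12.5 nM) added 30 min; AlphaScreen with Ni-NTA acceptor and streptavidin donor beads. PBS pH 7.4, 0.05% IGEPAL, room temperature; 7-point titrations.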
# [20] = target: Parathyroid hormone/parathyroid hormone-related peptide receptor (Homo sapiens) (UniProt Q03431); test: qHTS for PTHR1 Agonists: Optimization Screen against the NCGC LOPAC library (AID 1347079);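 further: GloSensor cAMP luminescence in HEK-293 GP2 cells expressing human PTHR1 with IBMX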
# Chain of Parathyroid hormone/parathyroid hormone-related peptide receptor (Homo sapiens) (Q03431 whole entry, looked up): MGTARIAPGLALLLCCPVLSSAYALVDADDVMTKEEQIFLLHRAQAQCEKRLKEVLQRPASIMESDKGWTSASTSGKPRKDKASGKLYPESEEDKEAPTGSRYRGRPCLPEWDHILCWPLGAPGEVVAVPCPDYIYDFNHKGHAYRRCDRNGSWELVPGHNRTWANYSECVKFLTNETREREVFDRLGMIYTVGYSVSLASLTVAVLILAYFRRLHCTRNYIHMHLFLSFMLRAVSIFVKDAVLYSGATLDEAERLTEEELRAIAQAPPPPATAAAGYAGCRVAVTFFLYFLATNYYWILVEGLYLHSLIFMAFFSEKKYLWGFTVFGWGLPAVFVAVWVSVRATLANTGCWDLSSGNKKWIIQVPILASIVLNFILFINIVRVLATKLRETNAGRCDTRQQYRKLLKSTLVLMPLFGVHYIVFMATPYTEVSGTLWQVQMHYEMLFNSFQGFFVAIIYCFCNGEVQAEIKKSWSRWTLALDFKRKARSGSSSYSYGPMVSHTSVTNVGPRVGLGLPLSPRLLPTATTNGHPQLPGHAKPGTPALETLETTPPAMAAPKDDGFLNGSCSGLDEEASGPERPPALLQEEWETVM
# Summary of the method: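 Agonist readout: GloSensor cAMP luminescence, read after 15 min at room temperature. HEK-293-derived GP2 line carries PTHR1; compounds tested as a titration for 1 hr at 37C in presence of IBMX. M-PTH (1-15) served as control.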
SMILES,Potency [1],Potency [2],Potency [3],Potency [4],Potency [5],Potency [6],Potency [7],Potency [8],Potency [9],Potency [10],Potency [11],Potency [12],Potency [13],Potency [14],Potency [15],Potency [16],outcome [17],outcome [18],outcome [19],outcome [20]
COP(=S)(OC)Oc1ccc(S(N)(=O)=O)cc1,inactive,inactive,inactive,inactive,inactive,inactive,inactive,inactive,inactive,inactive,inactive,inactive,inactive,inactive,inactive,inactive,,,,
C1CN2CCC1CC2,inactive,inactive,inactive,inactive,inactive,inactive,inactive,inactive,inactive,inactive,inactive,inactive,inactive,inactive,inactive,inactive,,,,
O=C(O)c1nn(Cc2ccc(Cl)cc2Cl)c2ccccc12,inactive,inactive,inactive,inactive,inactive,inactive,inactive,inactive,inactive,inactive,inactive,inactive,inactive,inactive,inactive,inactive,inactive,inactive,inactive,inactive
COP(=O)(OC)C(O)C(Cl)(Cl)Cl (stereo unspecified),inactive,inactive,inactive,inactive,inactive,inactive,inactive,inactive,inactive,inactive,inactive,inactive,inactive,inactive,inactive,inactive,,,,
C[C@@H]1O[C@@H](O[C@@H]2C=C3CC[C@@H]4[C@H](CC[C@]5(C)[C@@H](c6ccc(=O)oc6)CC[C@]45O)[C@@]3(C)CC2)[C@H](O)[C@H](O)[C@H]1O,inactive,inactive,inactive,inactive,inactive,3.3 nM (active),2.1 nM (active),6.7 nM (active),2.7 nM (active),1 nM (active),2.5 nM (active),11.9 nM (active),,3.8 nM (active),68.7 nM (active),6.7 nM (active),,,,
CCN1CCCC1CNC(=O)C(O)(c1ccccc1)c1ccccc1 (stereo unspecified),inactive,inactive,inactive,inactive,inactive,inactive,inactive,inactive,inactive,inactive,inactive,inactive,,inactive,inactive,inactive,,,,
CC(=O)OC1(c2ccccc2)CCN(CCc2ccccc2)CC1,inactive,inactive,inactive,inactive,inactive,inactive,inactive,,,,,,inactive,,,inactive,,,,
CN1C(=O)CN=C(c2ccccc2)c2cc([N+](=O)[O-])ccc21,inactive,inactive,inactive,inactive,inactive,inactive,inactive,inactive,inactive,,inactive,inactive,,inactive,inactive,inactive,,,,
Cc1nnc2n1-c1sc(CCC(=O)N3CCOCC3)cc1C(c1ccccc1Cl)=NC2,inactive,inactive,inactive,inactive,inactive,inactive,,inactive,inactive,inactive,inactive,inactive,inactive,inactive,inactive,inactive,,,,
C=CC[C@]1(O)CC[C@H]2[C@@H]3CCC4=CC(=O)CCC4=C3C=C[C@@]21C,inactive,inactive,inactive,inactive,inactive,inactive,inactive,inactive,inactive,,,inactive,inactive,inactive,inactive,,,,,
CCOC(=O)C(c1c(O)c2ccccc2oc1=O)c1c(O)c2ccccc2oc1=O,inactive,inactive,inactive,inactive,inactive,inactive,inactive,inactive,inactive,,inactive,inactive,inactive,inactive,inactive,inactive,,,,
COP(=S)(OC)Oc1ccc(Sc2ccc(OP(=S)(OC)OC)cc2)cc1,inactive,inactive,inactive,inactive,inactive,inactive,inactive,inactive,inactive,inactive,inactive,inactive,,inactive,inactive,inactive,,,,
O=c1[nH]c2cc(Cl)ccc2n1C1CCNCC1,inactive,inactive,inactive,inactive,inactive,inactive,,inactive,inactive,inactive,inactive,inactive,,inactive,inactive,inactive,,,,
C#C[C@]1(O)C=C[C@H]2[C@@H]3CCC4=CC(=O)CC[C@@H]4[C@H]3CC[C@@]21CC,inactive,inactive,inactive,inactive,inactive,inactive,inactive,inactive,inactive,inactive,inactive,,,inactive,inactive,inactive,,,,
CCOP(=S)(OCC)O/N=C(\C#N)c1ccccc1,inactive,inactive,inactive,inactive,inactive,inactive,,inactive,inactive,inactive,inactive,inactive,inactive,inactive,inactive,inactive,,,,
c1ccc2nc(N3CCNCC3)ccc2c1,inactive,inactive,inactive,inactive,inactive,inactive,inactive,inactive,inactive,,inactive,inactive,,inactive,,inactive,,,,
CC1Sc2c(C(=O)O)c(=O)c3cc(F)c(N4CCNCC4)cc3n21 (stereo unspecified),inactive,inactive,inactive,inactive,inactive,inactive,inactive,inactive,,,inactive,inactive,,inactive,inactive,,,,,
ClCCCN1CCN(c2cccc(Cl)c2)CC1,inactive,inactive,inactive,inactive,inactive,inactive,,inactive,inactive,inactive,inactive,inactive,inactive,inactive,inactive,,,,,
